miR122 inh: activators of miR-122 sensor in Huh7 cells. Huh7 psiCHECK-miR122 Renilla luciferase sensor, 48 h. activation, % at 12.5 µM. 340,000 tested, 0.14% active;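 active = mean activation of 30% or more, with every replicate also reaching 30%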;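 also: higher luciferase signal means stronger suppression of miR-122 activity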
Numbers stand for hits; i = inactive. Only a selection was taken, and hits are over-represented in it overall.

SMILES	miR122 inh
COc1ccc(S(=O)(=O)Nc2ccc3c(c2)C(=O)N([C@@H](C)CO)C[C@H](C)[C@H](CN(C)C(=O)Nc2ccccc2)OCCCC[C@@H](C)O3)cc1	i
C/C=C/c1cnc2c(c1)C(=O)N([C@H](C)CO)C[C@@H](C)[C@H](CN(C)CC1CCOCC1)O2	i
C[C@@H]1CN([C@@H](C)CO)S(=O)(=O)c2ccc(C#Cc3ccccc3F)cc2O[C@H]1CN(C)C(=O)Cc1ccccc1	i
COCC#Cc1cnc2c(c1)C(=O)N([C@@H](C)CO)C[C@H](C)[C@H](CN(C)S(=O)(=O)c1cccc(OC)c1)O2	i
CCCC#Cc1cnc2c(c1)C(=O)N([C@H](C)CO)C[C@H](C)[C@H](CN(C)Cc1cccnc1)O2	i
Cc1ccc(S(=O)(=O)N(C)C[C@H]2Oc3cc(C#CC4CCCC4)ccc3S(=O)(=O)N([C@@H](C)CO)C[C@@H]2C)cc1	i
CCCC#Cc1ccc2c(c1)O[C@H](CN(C)C(=O)c1ccccn1)[C@@H](C)CN([C@H](C)CO)S2(=O)=O	i
CNC[C@H]1Oc2cc(C#Cc3cccc(F)c3)ccc2S(=O)(=O)N([C@@H](C)CO)C[C@H]1C	i
CCS(=O)(=O)Nc1ccc2c(c1)C(=O)N(C)C[C@@H](OC)[C@H](C)CN(CC1CCCC1)[C@H](C)CO2	38
C/C=C/c1cnc2c(c1)C(=O)N([C@@H](C)CO)C[C@@H](C)[C@H](CN(C)C(=O)Nc1cccc(OC)c1)O2	i
COCC#Cc1ccc2c(c1)O[C@H](CN(C)C(=O)C1CCCCC1)[C@@H](C)CN([C@@H](C)CO)S2(=O)=O	i
CCCC(=O)Nc1ccc2c(c1)OC[C@H](C)N(C(C)=O)C[C@H](C)[C@H](OC)CN(C)C2=O	i
CN1C(=O)c2cc(NC(=O)Cc3ccccc3)ccc2OC[C@@H]2O[C@@H](CC(=O)NCC3CC3)CC[C@@H]21	i
CCCNC(=O)N(C)C[C@@H]1Oc2cc(C#Cc3cccc(F)c3)ccc2S(=O)(=O)N([C@H](C)CO)C[C@H]1C	i
CCCC#Cc1ccc2c(c1)O[C@H](CN(C)S(C)(=O)=O)[C@H](C)CN([C@H](C)CO)S2(=O)=O	i
COc1ccccc1-c1cnc2c(c1)C(=O)N([C@@H](C)CO)C[C@H](C)[C@@H](CN(C)C(=O)c1ccccc1)O2	i
CCCNC(=O)N1C[C@@H]2[C@H](c3ccccc31)[C@@H](CO)N2C(=O)C1CCOCC1	39
C[C@@H]1CN([C@@H](C)CO)C(=O)c2cc(C#C[C@@H](C)O)cnc2O[C@H]1CN(C)Cc1cncnc1	i
C[C@H](CO)N1C[C@H](C)[C@H](CN(C)C(=O)Nc2cccc3ccccc23)Oc2ncc(-c3cc4ccccc4o3)cc2C1=O	i
CCCNC(=O)N(C)C[C@@H]1Oc2cc(C#CCOC)ccc2S(=O)(=O)N([C@@H](C)CO)C[C@H]1C	i
COc1ccc(OC)c(Nc2cc(C)nc3nc(C)nn23)c1	i
C[C@@H]1CN([C@@H](C)CO)S(=O)(=O)c2ccc(Br)cc2O[C@H]1CN(C)Cc1cccc(F)c1	i
O=C(Cc1ccccc1)N1C[C@H]2[C@@H](c3ccccc31)[C@@H](CO)N2C(=O)C1CCCCC1	i
C[C@H]1CN([C@@H](C)CO)C(=O)c2cc(Br)cnc2O[C@H]1CN(C)Cc1ccc2c(c1)OCO2	i
Cc1ccc(OCC(O)Cn2c(=N)n(Cc3ccccc3)c3ccccc32)cc1 (stereo not drawn)	90
SMILES	miR122 inh
COc1ccccc1NS(=O)(=O)c1cc(NC(=S)NCC2CCCO2)ccc1C (stereo not drawn)	i
COc1ccc(NC(=O)CN(C)C(=O)/C=C/c2ccc(OCc3ccccc3)cc2)cc1	43
CCCCNC(=O)Nc1nnc(-c2ccc(OCC)cc2)o1	36
C[C@H](CO)N1C[C@H](C)[C@H](CN(C)S(=O)(=O)c2ccc(Cl)cc2)Oc2ccc(NC(=O)Nc3ccc(C(F)(F)F)cc3)cc2CC1=O	i
CCNC(=O)C[C@H]1CC[C@H]2[C@@H](COc3ccc(NC(=O)c4ccccc4)cc3C(=O)N2C)O1	50
CO[C@@H]1CN(C)C(=O)c2ccc(NC(=O)NC(C)C)cc2OC[C@@H](C)NC[C@@H]1C	i
C[C@H](CO)N1C[C@H](C)[C@H](CN(C)C(=O)Cc2ccncc2)Oc2ncc(C#CCN(C)C)cc2C1=O	i
COc1ccccc1C#Cc1ccc2c(c1)O[C@@H](CN(C)Cc1ccncc1)[C@H](C)CN([C@H](C)CO)S2(=O)=O	i
CO[C@H]1CN(C)C(=O)c2cc(NC(=O)Cc3ccccc3)ccc2OC[C@H](C)N(C)C[C@H]1C	i
C[C@@H]1CN([C@H](C)CO)S(=O)(=O)c2ccc(C#Cc3ccccc3F)cc2O[C@H]1CN(C)C(=O)Cc1ccccc1	i
CC(C)N(C[C@@H]1N[C@@H](CO)[C@@H]1c1ccccc1)S(=O)(=O)c1ccccc1	66.7
COc1ccccc1CNC(=O)C[C@H]1CC[C@H]2[C@@H](COc3ccc(NS(=O)(=O)c4ccc(C)cc4)cc3C(=O)N2C)O1	i
C[C@@H]1CN([C@@H](C)CO)S(=O)(=O)c2ccc(C#Cc3ccc(F)cc3)cc2O[C@H]1CN(C)S(=O)(=O)c1cn(C)cn1	i
